This passage reports growth results from PubChem BioAssay (NCI).

Some test systems named below: NCI-H23 lung; NCI-H226 lung; NCI-H322M lung; HOP-62 NSCLC; NCI-H460 lung; NCI-H522 lung; A549/ATCC NSCLC; 786-0 renal; COLO 205 colon; DU-145 prostate; K-562 leukemia; MDA-MB-231 breast; RXF 393 renal; SF-268 CNS; SF-295 CNS; SF-539 CNS; UACC-257 melanoma; M14 melanoma; HCT-15 colon.
What all share (assay): NCI-60 one-dose screen, 48 h (100 = growth as untreated, 0 = no growth, -100 = all killed)
Details in all cases: 10 µM

Compounds without any hit were thinned out: in the full panel of roughly 83,000, 20% have a hit.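 Note: values are percent growth. 100 is the growth of untreated cells, values between 100 and 0 indicate rising inhibition; between -100 and 0 indicates cell death.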 A number with no mark means an inactive call. Active and inactive are the calls of the source. The calls were made as follows: active = growth percent below 10; inactive = the rest.

As for `COc1cc(CNc2ccccc2C(=O)N2CCN(C(=O)c3cc(-c4cc(OC)c(OC)c(OC)c4)n4nc(-c5ccccc5)cc4n3)CC2)cc(OC)c1OC`, the growth is 61.7% in the assay with NCI-H23 lung; 76.5% in the assay with NCI-H226 lung; 43.7% with NCI-H322M lung; 53.9% in the assay on HOP-62 NSCLC; 11.7% with NCI-H460 lung; 7.02% (active) in the assay with NCI-H522 lung. For the same compound, the growth with A549/ATCC NSCLC is 37.8%; with 786-0 renal it was 50.8%; with COLO 205 colon, 46.8%; with DU-145 prostate, 67.7%; with K-562 leukemia, 22.8%; with MDA-MB-231 breast it was 67.8%. In addition, the growth was 35.5% in the assay on RXF 393 renal; 65% in the assay on SF-268 CNS; 0.214% (active) in the assay with SF-295 CNS; 49.4% with SF-539 CNS; 37.5% in the assay with UACC-257 melanoma; 33% in the assay on M14 melanoma. In addition, in the assay on HCT-15 colon, the growth was 42.8%.

In the case of `CCCCCCCCCCCCCC[n+]1ccc(C(N)=O)cc1`, the growth in the assay on NCI-H23 lung was 16.7%; in the assay with NCI-H226 lung it was -7.94% (active); in the assay on NCI-H322M lung, 58.8%; with HOP-62 NSCLC it was 10.5%; in the assay on NCI-H460 lung it was 0.582% (active); with NCI-H522 lung, -21.7% (active). The growth with A549/ATCC NSCLC was 33.6%; in the assay on 786-0 renal, -12.1% (active); in the assay on COLO 205 colon it was -100% (active); in the assay with DU-145 prostate, 22.8%; with K-562 leukemia, 9.07% (active); with MDA-MB-231 breast, -35.3% (active). The growth in the assay with RXF 393 renal is -52.4% (active); in the assay with SF-268 CNS it was -12.5% (active); in the assay with SF-295 CNS, -27.8% (active); in the assay on SF-539 CNS it was -3.7% (active); in the assay with UACC-257 melanoma, 9.72% (active); in the assay on M14 melanoma, -45.1% (active). For the same compound, the growth with HCT-15 colon was 62.6%.

On to `O=[N+]([O-])c1ccc(Oc2cccnc2)c([N+](=O)[O-])c1`, for which the growth in the assay with NCI-H23 lung was 96.5%; with NCI-H226 lung, 89.7%; with NCI-H322M lung, 94.8%; in the assay on HOP-62 NSCLC, 104%; with NCI-H460 lung it was 109%; in the assay on NCI-H522 lung, 36.3%. Moreover, the growth in the assay on A549/ATCC NSCLC is 102%; in the assay with 786-0 renal, 93.2%; in the assay on COLO 205 colon it was 55.5%; in the assay on DU-145 prostate, 86.2%; in the assay with K-562 leukemia, 16.1%; with MDA-MB-231 breast, 94%. In addition, the growth is 63.9% in the assay on RXF 393 renal; 97.5% in the assay on SF-268 CNS; 104% in the assay with SF-295 CNS; 75.7% in the assay on SF-539 CNS; 63.6% in the assay on UACC-257 melanoma; 84.9% in the assay with M14 melanoma. Besides, the growth in the assay with HCT-15 colon is 53.1%.

For the compound `COc1ccc2c(c1)C(=O)c1c-2c(OCCN(C)C)nc2ccccc12`, the growth was 41.5% in the assay on NCI-H23 lung; 45.5% in the assay on NCI-H226 lung; -5.17% (active) in the assay on NCI-H322M lung; 30.8% with HOP-62 NSCLC; 2.29% (active) in the assay on NCI-H460 lung; 21.2% in the assay on NCI-H522 lung. In addition, the growth with A549/ATCC NSCLC was 14%; in the assay on 786-0 renal, 33.7%; in the assay with COLO 205 colon, 23.4%; with DU-145 prostate it was 27%; with K-562 leukemia, 10.2%; in the assay with MDA-MB-231 breast it was 67.8%. For the same compound, the growth in the assay with RXF 393 renal is 49%; in the assay with SF-268 CNS, 26.6%; in the assay on SF-295 CNS, 18%; in the assay on SF-539 CNS it was 45.9%; in the assay on UACC-257 melanoma, 36.2%; with M14 melanoma, 30%. In the assay with HCT-15 colon, the growth is 20.5%.

In the case of `COc1ccc(Cn2c(C(N)=O)cc3c2-c2nc(N)ncc2CCC3)cc1`, the growth was 106% in the assay on NCI-H23 lung; 98.6% with NCI-H226 lung; 89.1% in the assay with NCI-H322M lung; 100% in the assay on HOP-62 NSCLC; 97.7% in the assay with NCI-H460 lung; 103% in the assay with NCI-H522 lung. Further, the growth in the assay with A549/ATCC NSCLC was 93.7%; in the assay with 786-0 renal it was 101%; in the assay on COLO 205 colon it was 101%; with DU-145 prostate, 99.4%; in the assay on K-562 leukemia, 107%; with MDA-MB-231 breast it was 88.9%. Also, the growth with RXF 393 renal is 102%; with SF-268 CNS, 96.8%; with SF-295 CNS it was 98.3%; in the assay on SF-539 CNS, 95.8%; with UACC-257 melanoma it was 102%; in the assay with M14 melanoma, 96.7%. Moreover, the growth with HCT-15 colon was 91.1%.

For the compound `Clc1ccccc1N=Cc1ccc2c(c1)OCO2`, the growth in the assay with NCI-H23 lung is 108%; in the assay with NCI-H226 lung, 105%; with NCI-H322M lung, 110%; in the assay with HOP-62 NSCLC, 110%; with NCI-H460 lung, 116%; in the assay on NCI-H522 lung it was 80.3%. Besides, the growth in the assay on A549/ATCC NSCLC was 98.2%; in the assay on 786-0 renal, 104%; with COLO 205 colon, 109%; in the assay with DU-145 prostate, 112%; in the assay with K-562 leukemia, 87.1%; in the assay on MDA-MB-231 breast, 94.4%. Also, the growth was 106% in the assay with RXF 393 renal; 107% with SF-268 CNS; 102% in the assay with SF-295 CNS; 112% in the assay with SF-539 CNS; 104% in the assay on UACC-257 melanoma; 103% with M14 melanoma. Moreover, in the assay on HCT-15 colon, the growth was 100%.

As for `COc1ccc(/C=C/C(=O)Nc2ccc(-c3nc4ccc(OC)cc4s3)cc2)cc1`, the growth in the assay with NCI-H23 lung is 94.7%; with NCI-H226 lung, 99.9%; with NCI-H322M lung, 112%; in the assay on HOP-62 NSCLC, 101%; in the assay with NCI-H460 lung it was 106%; in the assay with NCI-H522 lung, 91.2%. Besides, the growth in the assay on A549/ATCC NSCLC was 103%; in the assay with 786-0 renal, 103%; with COLO 205 colon, 121%; in the assay on DU-145 prostate it was 117%; in the assay on K-562 leukemia, 95.7%; in the assay on MDA-MB-231 breast, 111%. Further, the growth in the assay with RXF 393 renal is 112%; in the assay on SF-268 CNS, 116%; in the assay with SF-295 CNS it was 106%; with SF-539 CNS it was 102%; in the assay on UACC-257 melanoma, 111%; in the assay on M14 melanoma it was 106%. Also, the growth in the assay with HCT-15 colon was 111%.

Regarding `O=c1cc(-c2ccccc2)[nH]n1-c1nc2ccccc2[nH]1`, the growth was 56.1% with NCI-H23 lung; 67.7% with NCI-H226 lung; 49.9% with NCI-H322M lung; 48% in the assay on HOP-62 NSCLC; 20.7% in the assay on NCI-H460 lung; 21.6% with NCI-H522 lung. The growth in the assay on A549/ATCC NSCLC is 30.7%; in the assay on 786-0 renal, 50.1%; in the assay with COLO 205 colon, 106%; in the assay on DU-145 prostate, 61.1%; in the assay with K-562 leukemia it was 10.1%; in the assay on MDA-MB-231 breast, 73%. The growth is 52.2% in the assay with RXF 393 renal; 60.2% in the assay on SF-268 CNS; 21.6% in the assay with SF-295 CNS; 47.6% in the assay with SF-539 CNS; 75.6% in the assay on UACC-257 melanoma; 41.8% with M14 melanoma. The growth in the assay with HCT-15 colon was 30.7%.
